In PubChem BioAssay (NCATS):
Results filed as inconclusive are left out. Activity calls are given as the source filed them. Calls follow the shape of the dose curve; as a rule, active = well fitted curve in the direction sought with a large enough effect; inconclusive = small, poorly fitted or top-dose-only effect, or another doubt; inactive = no such curve, though single readings can be large; an effect the other way counts as inactive or inconclusive.

What was measured:
[1] = qHTS assay for measurement of the activity of small molecule inhibitors on Zika virus induced Caspase-3 activity in human iPSC derived neural progenitor cells (hNPCs) (AID 1224857); conditions: hNPCs ZIKV-induced caspase-3/7, Caspase-Glo luminescence, 6 h; series mostly up to 45.7 µM; also: nearly all actives have a fitted effect of over 65% in size; also: potency is read from the fitted curve at half-maximal effect
Procedure, shortened: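 Pretreat hNPCs with compound 1 h; infect ZIKV 2 FFU/cell; 6 h 37 C, 5% CO2; Caspase-Glo 3/7, 30 min RT; luminescence; normalize to no-virus and virus-only wells.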

[2] = qHTS assay for measurement of the activity of small molecule inhibitors on Zika virus induced Caspase-3 activity in human astrocytoma cells (AID 1224859); conditions: SNB-19 ZIKV-induced caspase-3/7, luminescence, 6 h; series mostly up to 45.7 µM
Procedure, shortened: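 Human SNB-19 astrocytoma cells in RPMI 1640 with 10% FBS receive compound one hour ahead of Zika virus at 2 FFU/cell. After 6 h infection, caspase-3/7 activity is detected by Caspase-Glo luminescence.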

[3] = qHTS assay to identify small molecule inhibitors of chordoma cells - UCH-1 (AID 1259355); conditions: UCH-1 chordoma viability, CellTiter-Glo, 48 h, combination, with auranofin plus four topoisomerase inhibitors; series mostly up to 46.1 µM; also: nearly all actives have a fitted effect of over 55% in size; also: potency is read from the fitted curve at half-maximal effect
Procedure, shortened: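 Screening used approved and investigational drugs in 15-point titration against 800 seeded cells per well. A fixed combination of auranofin with camptothecin, doxorubicin, rubitecan and topotecan followed compound addition, and growth was scored by CellTiter-Glo after 48hr.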

[4] = qHTS assay to identify small molecule inhibitors of chordoma cells - UCH-2 (AID 1259356); conditions: UCH-2 chordoma viability, CellTiter-Glo ATP luminescence, 48 h; series mostly up to 46.1 µM; also: potency is read from the fitted curve at half-maximal effect
[5] = P-glycoprotein substrates identified in KB-3-1 adenocarcinoma cell line, qHTS therapeutic library screen (AID 1346986); conditions: KB-3-1 parental cells viability, CellTiter-Glo, 72 h; also: nearly all actives have a fitted effect of over 60% in size
Procedure, shortened: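 In 1536-well format, 500 cells/well received pinned compound titrations and were incubated 72 h, 5% CO2. Viability was read by CellTiter-Glo; cytotoxic if AC50 < 10 uM and efficacy >50%.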

[6] = P-glycoprotein substrates identified in KB-8-5-11 adenocarcinoma cell line, qHTS therapeutic library screen (AID 1346987); conditions: KB-8-5-11 (P-gp overexpressing) viability, CellTiter-Glo, 72 h; series mostly up to 44.5 µM; also: nearly all actives have a fitted effect of over 65% in size; also: potency is read from the fitted curve at half-maximal effect
Procedure, shortened: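 Compounds are pinned in dose-response onto KB-8-5-11 cells (500 cells/well, colchicine-free medium) and left 72 h at 37 degree C. CellTiter-Glo luminescence then yields AC50 values.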

Measured: Potency

COc1cc(N)c(Cl)cc1C(=O)NC1CCN(Cc2ccccc2)CC1
inactive: [1] | [2] | [3] | [4]

COC(=O)C(c1ccccc1Cl)N1CCc2sccc2C1 (stereo not drawn)
inactive: [1] | [2] | [3] | [4]

CC[C@H](c1ccc(O)cc1)[C@@H](CC)c1ccc(O)cc1
inactive: [1] | [2] | [3] | [4]

CCCCN=C(N)N=C(N)N
inactive: [5]

N[C@H](C(=O)O)[C@@H](O)c1ccc(O)c(O)c1
inactive: [1] | [2] | [3] | [4] | [6]

Cc1c(-c2ccccc2)oc2c(C(=O)OCCN3CCCCC3)cccc2c1=O
inactive: [1] | [2] | [3] | [4] | [6]

C[N+]1(CC2COC(c3ccccc3)(C3CCCCC3)O2)CCCCC1 (stereo not drawn)
inactive: [1] | [2] | [3] | [4] | [6]

CC(C)[N+](C)(C)CC(O)COc1cccc2ccccc12 (stereo not drawn)
inactive: [1] | [2] | [3] | [4] | [6]

NC(N)=NN=C(/C=C/c1ccc([N+](=O)[O-])o1)/C=C/c1ccc([N+](=O)[O-])o1
inactive: [2]
active: [1] 31.6 µM | [3] 10 µM | [4] 16.4 µM | [6] 4.61 µM

CCCCC(CC)CN1CN(CC(CC)CCCC)CC(C)(N)C1 (stereo not drawn)
inactive: [1] | [2] | [3] | [4] | [6]

CC(=O)Nc1ccc(CC(=O)O)cc1
inactive: [1] | [2] | [3] | [4] | [6]

CC(C)[C@@H]1CC[C@@H](C)CC1=O
inactive: [1] | [2] | [3] | [4] | [6]

O=C(O)CCC(=O)Nc1ccc(S(=O)(=O)Nc2nccs2)cc1
inactive: [1] | [2] | [3] | [4] | [6]

CC1CCc2c(N3CCC(O)CC3)c(F)cc3c(=O)c(C(=O)O)cn1c23 (stereo not drawn)
inactive: [1] | [2] | [3] | [4] | [6]

CCOc1ccc(NC(C)=O)cc1
inactive: [1] | [2] | [3] | [4] | [6]

Cc1cccc(C)c1NC(=O)c1ccccc1C(=O)O
inactive: [1] | [2] | [3] | [4] | [6]

Cc1cccc(C)c1NC(=O)CN1CCCCCC1
inactive: [1] | [2] | [3] | [4] | [6]

COP(=O)(OC)OC(c1ccc(Cl)cc1)P(=O)(OC)OC (stereo not drawn)
inactive: [1] | [2] | [3] | [4] | [6]

CC(C)(C)CC(C)(C)c1ccc(O)c(-n2nc3ccccc3n2)c1
inactive: [1] | [2] | [3] | [4] | [6]

Cc1cc(CC(=O)O)c(C)n1-c1ccc(Cl)cc1
inactive: [1] | [2] | [3] | [4] | [6]

Cc1nc(-c2ccc(Cl)cc2)oc1COC(C)(C)C(=O)O
inactive: [1] | [2] | [3] | [4] | [6]

COc1cc(O)c(C(=O)c2ccccc2)cc1S(=O)(=O)O
inactive: [1] | [2] | [3] | [4] | [6]

Oc1c(Cl)cc(Cl)c(Cl)c1Cc1c(O)c(Cl)cc(Cl)c1Cl
inactive: [1] | [2] | [4]
active: [3] 25.1 µM | [6] 2.06 µM

CC(=O)Nc1ccc(OCC(O)CNC(C)C)cc1 (stereo not drawn)
inactive: [1] | [2] | [3] | [4] | [6]

O=C(Oc1cccc2cccnc12)c1ccccc1
inactive: [1] | [2] | [3] | [4] | [6]

CN(C)CCC[C@@]1(c2ccc(F)cc2)OCc2cc(C#N)ccc21
inactive: [1] | [2] | [3] | [4] | [6]

CCCCCCCCOc1ccc(C(=O)c2ccccc2)c(O)c1
inactive: [1] | [2] | [3] | [4] | [6]

Cc1cc(NS(=O)(=O)c2ccc(N)cc2)nc(C)n1
inactive: [1] | [2] | [3] | [4] | [6]

CN(C)C(=O)Nc1ccc(Cl)c(Cl)c1
inactive: [1] | [2] | [3] | [4] | [6]

C[C@H]1O[C@@H](O[C@H]2CC[C@@]3(C)[C@H](CC[C@@H]4[C@@H]3C[C@@H](O)[C@]3(C)[C@@H](C5=CC(=O)OC5)CC[C@]43O)C2)C[C@H](O)[C@@H]1O[C@H]1C[C@H](O)[C@H](O[C@H]2C[C@H](O)[C@H](O[C@@H]3O[C@H](CO)[C@@H](O)[C@H](O)[C@H]3O)[C@@H](C)O2)[C@@H](C)O1
inactive: [1] | [2]
active: [3] 0.708 µM | [4] 0.58 µM | [6] 0.651 µM

CC(C)(C)NCC(O)COc1cccc2c1C[C@H](O)[C@H](O)C2 (stereo partly drawn)
inactive: [1] | [2] | [3] | [4] | [6]
